Results filed as inconclusive are left out. The source made the active and inactive calls. The call rests on the fitted dose curve; in most records, active means well fitted cell-killing curve with a large enough effect in the repeat runs; inconclusive means weak or mixed curves, or effect the other way; inactive means no such curve, though single readings can be large or run the other way.
assay: qHTS assay to identify small molecule antagonists of the vitamin D receptor (VDR) signaling pathway - cell viability counter screen (AID 743225); settings: VDR-bla HEK293T viability, CellTiter-Glo luminescence, 16 h; series mostly up to 61 µM; viability change, negative = cytotoxic: at the top concentration; further: nearly all actives have a fitted effect of over 50% in size
Source text: U.S. Tox21 Program National Center for Advancing Translational Sciences [NCATS] NIH Chemical Genomics Center [NCGC] U.S. Environmental Protection Agency [EPA] National Institutes of Environmental Health Sciences [NIEHS] National Toxicology Program [NTP] U.S. Food and Drug Administration [FDA] Tox21 Assay Overview: The vitamin D receptor (VDR), a member of nuclear hormone receptor superfamily, plays a critical role in calcium homeostasis and bone metabolism. It is also involved in cell differentiation and growth, and thrombogenicity. To identify the compounds that inhibit VDR signaling, the VDR-UAS-bla HEK 293T cell line (Invitrogen, Carlsbad, CA, USA) containing a beta-lactamase reporter gene under the control of an upstream activator sequence (UAS) was used to screen the Tox21 10K compound library. The cytotoxicity of the Tox21 compound library against the VDR-bla cell line was tested in parallel by measuring the cell viability using CellTiter-Glo assay (Promega, Madison, WI) in the same wells.
Tox21 Assay Protocol Summary: VDR-bla cells were dispensed at 2,000 cells/5 uL of assay medium per well into black wall/clear-bottom 1536-well plates using a Multidrop Combi (Thermo Fisher Scientific, Waltham, MA) dispenser. After the assay plates were incubated at a 37C and 5% CO2 for 4 h, 23 nL of compounds dissolved in DMSO, positive controls or DMSO only was transferred to the assay plate by a Pintool station (Kalypsys, San Diego, CA), followed by addition of 1 uL of 1-alpha, 25-Dihydroxy Vitamin D3 (3 nM, final concentration in the wells) using a Bioraptr Flying Reagent Dispenser (FRD) workstation (Beckman Coulter, Indianapolis, IN). The plates were incubated at 37C and 5% CO2 for 16 h, and then 1 uL of LiveBLAzerTM B/G FRET substrate was added using a Bioraptr FRD. The plates were incubated at room temperature for 2 h and fluorescence intensity was measured by an Envision plate reader (PerkinElmer, Shelton, CT). For cell viability readout that measures cytotoxicity, 3 ul/well of CellTiter-Glo reagent was added into the assay plates using a Bioraptr FRD. After 30 min incubation at room temperature, the luminescence intensity in the plates was measured using a ViewLux plate reader (PerkinElmer).
On the % scale 0 is the no-effect control and ±100 the full control effect.

Row | SMILES | viability change, negative = cytotoxic
1 | CCO[Si](C)(OCC)OCC | -12.2% (inactive)
2 | CC(C)CCOC(=O)CC(C)C | 10.2% (inactive)
3 | OC[C@H]1O[C@@H]2O[C@H]3[C@H](O)[C@@H](O)[C@@H](O[C@H]4[C@H](O)[C@@H](O)[C@@H](O[C@H]5[C@H](O)[C@@H](O)[C@@H](O[C@H]6[C@H](O)[C@@H](O)[C@@H](O[C@H]7[C@H](O)[C@@H](O)[C@@H](O[C@H]8[C@H](O)[C@@H](O)[C@@H](O[C@H]9[C@H](O)[C@@H](O)[C@@H](O[C@H]1[C@H](O)[C@H]2O)O[C@@H]9CO)O[C@@H]8CO)O[C@@H]7CO)O[C@@H]6CO)O[C@@H]5CO)O[C@@H]4CO)O[C@@H]3CO | 6.34% [at 28.5 µM] (inactive)
4 | CNc1ncnc2nc[nH]c12 | -4.25% [at 78.8 µM] (inactive)
5 | CCN(CC)C(=O)c1ccc(O)c(OC)c1 | 0.806% (inactive)
6 | O=C(O)CCNC(=O)c1ccc(N=Nc2ccc(O)c(C(=O)O)c2)cc1 | -0.334% (inactive)
7 | C=C(C)C(=O)NCCC[N+](C)(C)C | -4.23% (inactive)
8 | COC(=O)c1ccc(C(=O)OC)c(C(=O)OC)c1 | -1.87% (inactive)
9 | CCCCc1ccc(N)cc1 | -3.22% (inactive)
10 | C#CC(C)(O)CC(C)C (stereo not given) | 5.82% (inactive)
11 | O=C(O)Cc1cc(I)c(Oc2cc(I)c(O)c(I)c2)c(I)c1 | -13.9% (inactive)
12 | CCC(=O)c1cccc(Cl)c1 | 15.9% [at 78.8 µM] (inactive)
13 | CCCCc1ccc2cccc(S(=O)(=O)O)c2c1 | -7% (inactive)
14 | CCCCC=O | 7.63% (inactive)
15 | Fc1ccccc1-c1ccccc1 | 0.692% [at 78.8 µM] (inactive)
16 | O=S(=O)(c1cccc2cnccc12)N1CCCNCC1 | -9.15% (inactive)
17 | CN1[C@@H]2CC[C@H]1CC(NC(=O)n1c(=O)[nH]c3ccccc31)C2 (stereo not given in full) | 6.64% (inactive)
18 | C=CC(=O)OCCCCCC | 1.29% (inactive)
19 | C(=C(c1ccccc1)c1ccccc1)c1ccccc1 | -25.8% (inactive)
20 | N[C@@H](CS)C(=O)O | -14.4% [at 78.8 µM] (inactive)

Row | SMILES | viability change, negative = cytotoxic
21 | CC1(C)OC(=O)Nc2ccc(Br)cc21 | 11.5% (inactive)
22 | Cc1ccc(Nc2ccc(O)c3c2C(=O)c2ccccc2C3=O)cc1 | 0.862% (inactive)
23 | CC(C)(O)Cc1ccccc1 | 4.22% (inactive)
24 | NCCNC(=O)c1ccc(Cl)cn1 | 5.11% (inactive)
25 | O=C(O)C1CCC1 | -3.81% (inactive)
26 | OCCCCCCO | 21% [at 78.8 µM] (inactive)
27 | CCO[Si](CCCN=C=O)(OCC)OCC | -17% (inactive)
28 | Cc1c(C)n(CCN(C)C)c2ccc(C(=O)OCCN(C)C)cc12 | -20.3% (inactive)
29 | CCCCNc1ccccc1 | 12.3% (inactive)
30 | CCn1c(=O)c2c(nc(/C=C/c3ccc(OC)c(OC)c3)n2C)n(CC)c1=O | -10.3% (inactive)
31 | C=CC(=O)N1CCOCC1 | 10.2% (inactive)
32 | CCCCCCCCCCCCCCCCCC(=O)OCCCCCCCCCCCCCC(C)C | -24.8% (inactive)
33 | CC(C)=CCC/C(C)=C/C(=O)O | -30.3% (inactive)
34 | CSc1ccc(C=O)cc1 | -1.26% (inactive)
35 | Nc1nc2c(ncn2CCC(CO)CO)c(=O)[nH]1 | 4.28% (inactive)
36 | NS(=O)(=O)c1cc2c(cc1Cl)NC(CSCc1ccccc1)=NS2(=O)=O | 13.3% (inactive)
37 | CC(=O)c1ccc(C)cc1 | -2.09% (inactive)
38 | CC1=CC(C)C(C=O)C(C)C1 (stereo not given) | 4.64% (inactive)
39 | Nc1ncnc2c1ncn2Cc1c(F)cccc1Cl | 4.68% (inactive)
40 | CCOC(=O)Cn1c(=O)sc2cccc(Cl)c21 | 9.43% (inactive)

Reference: PubChem BioAssay (Tox21)
